Reference: PubChem BioAssay (NCATS)
“And” between values parts separate entries of the source, which are not always exact repeats. Identical values can stand only once. Unmarked numbers belong to inactive results. Records with an inconclusive call do not appear. A call without a number means that no potency is given here. Some structures have more than one record in an assay (separate samples or runs), and their calls can disagree. The source made the active and inactive calls. Unless noted, the call rests on the fitted dose curve; in most records, active means well fitted curve in the direction sought with a large enough effect; inconclusive means small, poorly fitted or top-dose-only effect, or another doubt; inactive means no such curve, though single readings can be large; an effect the other way counts as inactive or inconclusive.

Columns and labels:
[1] = Cell Viability - Jurkat (AID 426;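 active means dose-dependent loss of cell ATP signal giving a full or clear fitted curve, ranked by lower potency value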;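 further: potency means the concentration at half of the fitted maximal effect; cells exposed to compound for 40 hours at 37 °C before ATP read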); settings: qHTS
Outline: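 Seed 5000 Jurkat E6-1 cells/well; add compound; incubate 40 hr at 37 °C; add CellTiter-Glo; wait 20 min at room temperature; read luminescence. Fit concentration-response with Hill equation for AC50.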

[2] = Cell Viability - Hek293 (AID 427;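 active means compounds whose dose-response curve shows a full or clear partial loss of cell viability, called from curve shape rather than a numeric limit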;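 further: potency means the concentration at half of the fitted maximal effect; cells exposed to compound for 40 hours at 37 °C before reading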); settings: qHTS
Outline: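 Luminescent ATP read-out (CellTiter-Glo, 20 min RT) after 40 hr compound exposure at 37 °C in complete medium. Signal normalized to DMSO (basal) and 100 uM tamoxifen (100% inhibition); concentration-response fitted with the standard Hill equation to give AC50.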

[3] = Cellular Toxicity (caspase-3) Jurkat (AID 655); settings: Jurkat caspase-3 activation, luminescence; caspase-3 activation: at 92.2 µM (top of the series), DMSO = 0%, tamoxifen = 100%;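 further: cells exposed to compound for 16 h at 37 °C before reading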
Outline: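 Luminescent Caspase-Glo 3/7 read-out (20 min, room temperature) after 16 h compound treatment at 37 C of 5000 Jurkat cells per well. AC50 derived by Hill-equation fitting, scaled between DMSO basal and 100 uM tamoxifen stimulation.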

[4] = Cellular Toxicity (caspase-3) Hek293 (AID 664); settings: HEK293 caspase-3 activation, DMSO = 0%, 100 µM tamoxifen = 100%; at 92.2 µM (top of the series);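 further: cells exposed to compound for 16 h at 37 °C before readout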
Outline: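 Activation of caspase-3/7 is measured as increased luminescence from cleaved peptide-aminoluciferin substrate in HEK293 cells treated 16 hours at 37 °C. AC50 values come from Hill-equation fits of concentration-response data.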

[5] = target: Cytochrome P450 3A4 (Homo sapiens) (UniProt P08684); test: qHTS Assay for Inhibitors and Substrates of Cytochrome P450 3A4 (AID 884); settings: recombinant CYP3A4, Luciferin-PPXE luminescence; series mostly up to 57.1 µM; further: nearly all actives have a fitted effect of over 50% in size
Outline: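 20 nM human CYP3A4 with 25 uM Luciferin-PPXE (at KM) in 200 mM KPO4, preincubated 10 min with compound; NADPH regeneration started a 60 min RT reaction. Luciferin detected by luminescence, normalized to 57 uM ketoconazole as full inhibition.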

[6] = Cell Viability - LYMP1-002 - Assay at 16 hr (AID 948); settings: LYMP1-002 lymphoblastoid cell viability; series mostly up to 92.2 µM
Outline: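 ATP luminescence (CellTiter-Glo) was measured after 16 hr compound exposure at 37 C of 2500 lymphoblastoid LYMP1-002 cells per well. Concentration-response curves were fitted with the Hill equation to give AC50.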

[7] = Cell Viability - LYMP2-003 (AID 965); settings: LYMP2-003 lymphoblastoid cell viability; series mostly up to 92.2 µM;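 further: cells exposed to compounds for 24 h before reading; nearly all actives have a fitted effect of over 50% in size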
Outline: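 CellTiter-Glo luminescence quantified ATP loss after 24 h compound treatment of LYMP2-003 lymphoblastoid cells at 37 C. Titration series were fitted with the standard Hill equation to give AC50.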

[8] = Cell Viability - LYMP1-002 - Assay at 24 hr (AID 993); settings: LYMP1-002 lymphoblastoid cells viability; series mostly up to 92.2 µM
Outline: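 qHTS, LYMP1-002 lymphoblastoid, 24 h cpd, 37 C, CellTiter-Glo ATP luminescence; AC50 via Hill eq.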

[9] = target: Peroxisome proliferator-activated receptor gamma (Homo sapiens) (UniProt P37231); test: qHTS assay for small molecule agonists of peroxisome proliferator-activated receptor gamma signaling (AID 588536; active means well fitted curve in the direction sought with a large enough effect in the signal ratio, with a control signal flat, not every such curve was filed as active; the % refers to the signal ratio); settings: HEK293 PPARg-UAS-bla, beta-lactamase ratio, 16 h, percent of rosiglitazone response, DMSO as zero; series mostly up to 76.7 µM
Outline: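 PPAR-gamma-UAS-bla HEK293 cells in medium with 1% charcoal/dextran-treated FBS were exposed to compounds for 16 h at 37 C. Beta-lactamase activity was read with CCF4 substrate (405 nm excitation, 460/530 nm emission).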

[10] = target: Vitamin D3 receptor (Homo sapiens) (UniProt P11473); test: qHTS assay for small molecule agonists of vitamin D receptor signaling (AID 588543; calls by dose curve); settings: HEK293T VDR-UAS-bla, beta-lactamase ratio, 16 h; series mostly up to 76.8 µM
Outline: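 Agonist-mode beta-lactamase reporter: HEK293T VDR-UAS-bla cells in charcoal-stripped 2% FBS, compound series 16 h 37 C, CCF4 2 h RT. EC50 from Hill fit, scaled against DMSO and 50 nM calcitriol control.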

[11] = target: Voltage-gated inwardly rectifying potassium channel KCNH2 (Homo sapiens) (UniProt Q12809); test: qHTS Assay for Small Molecule Inhibitors of the Human hERG Channel Activity (AID 588834); settings: U2OS BacMam hERG, FluxOR thallium flux fluorescence; series mostly up to 92.2 µM;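 further: top concentration of the series differs between compounds; lower thallium flux fluorescence means stronger hERG block; nearly all actives have a fitted effect of over 50% in size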
Outline: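 Kinetic FDSS fluorescence; U2OS + hERG BacMam (~100 virus particles/cell); FluxOR Tl+ flux; ~10 min cpd; AC50 (Hill).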

[12] = qHTS assay for small molecule agonists of the antioxidant response element (ARE) signaling pathway (AID 651741; active means well fitted activation curve with a large enough effect in the signal ratio; the % refers to the signal ratio; further: potency means the concentration at half of the fitted maximal effect); settings: HepG2 ARE-bla reporter, beta-lactamase FRET ratio, 16 h; series mostly up to 96 µM
Outline: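 ARE-bla HepG2 cells (beta-lactamase reporter under ARE control) were plated at 2,000 cells/well, preincubated 5 h at 37 C/5% CO2, then treated with DMSO-dissolved compounds for 16 h at 37 C; LiveBLAzer B/G FRET substrate added, fluorescence read after 2 h at room temperature.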

[13] = qHTS assay for small molecule activators of the p53 signaling pathway (AID 651743; active means well fitted activation curve with a large enough effect in the signal ratio, not every such curve was filed as active; the % refers to the signal ratio; further: potency means the concentration at half of the fitted maximal effect); settings: HCT-116 p53RE-bla, beta-lactamase FRET ratio, 16 h; activation: hits give high values
Outline: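 p53RE-bla HCT-116 cells with a stably integrated beta-lactamase reporter under p53 response elements were plated, rested 5 hours at 37 C/5% CO2, then exposed to compounds in DMSO for 16 hours at 37 C. LiveBLAzer B/G FRET substrate was read after 2 hours at room temperature.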

[14] = qHTS assay for small molecule activators of the nuclear factor-kappa B (NF-kB) signaling pathway (AID 651749; active means well fitted activation curve with a large enough effect in the signal ratio; the % refers to the signal ratio); settings: NF-kB-bla ME-180 cells, beta-lactamase FRET ratio, 16 h; hits give high values
Outline: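 ME-180 cells stably carrying a beta-lactamase reporter under an NF-kB response element were exposed to compound or DMSO vehicle for 16 hr at 37C, 5% CO2. Pathway activation was read by FRET, since reporter expression disrupts FRET.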

[15] = target: Tumor necrosis factor (Homo sapiens) (UniProt P01375); test: qHTS assay to identify small molecules that stimulate Tumor Necrosis Factor-alpha (TNF-alpha) secretion (AID 651757; active means well fitted curve in the direction sought with a large enough effect in the signal ratio; the % refers to the signal ratio); settings: Human cells, HTRF 665/615 ratio; series mostly up to 92.2 µM
Outline: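 Secreted TNF-alpha from compound-treated THP-1 cells (17 hrs, 37 C) was quantified with a homogeneous time-resolved fluorescence antibody assay.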

[16] = target: Nuclear receptor ROR-gamma (Homo sapiens) (UniProt P51449); test: qHTS assay for small molecule antagonists of the retinoid-related orphan receptor gamma (ROR-gamma) signaling pathway (AID 651802); settings: ROR-gamma antagonist cell reporter assay; series mostly up to 92.2 µM; further: nearly all actives have a fitted effect of over 60% in size; further: potency means the concentration at half of the fitted maximal effect
Outline: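 Antagonism is scored as a fall in luminescence from a RORE-luciferase reporter in CHO cells expressing ROR under a TET-inducible promoter, measured 16hr after doxycycline induction in the presence of compound.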

[17] = qHTS assay for small molecule antagonists of the retinoid-related orphan receptor gamma (ROR-gamma) signaling pathway - cell viability counter screen (AID 720652; active means well fitted curve in the direction sought with a large enough effect in the repeat runs; an effect the other way counts as inactive or inconclusive;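 further: CHO reporter cells with doxycycline-induced ROR-gamma expression; compound exposure lasted 16 hr before ATP read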); settings: RORgamma reporter cell line viability counter screen; series mostly up to 92.2 µM
Outline: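 Cytotoxicity is quantified via intracellular ATP (CellTiter-Glo luminescence) in doxycycline-induced CHO ROR response element-luciferase reporter cells treated with compound for 16 hr at 37 C, 5% CO2.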

[18] = Cellular Toxicity (caspase-3) BJ (AID 658); settings: BJ fibroblasts, luminescence; Potency: caspase-3 activation; series mostly up to 91.7 µM
Outline: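 Luminescent aminoluciferin-substrate cleavage reports caspase 3/7 activity in normal human BJ fibroblasts after 16 hr compound exposure at 37 °C. Normalized to DMSO (basal) and 10 uM staurosporine (100%); AC50 from Hill fit of concentration-response.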

[19] = target: Estrogen receptor (Homo sapiens) (UniProt P03372); test: qHTS assay for small molecule antagonists of estrogen receptor alpha signaling (AID 588513; active means well fitted curve in the direction sought with a large enough effect in the signal ratio, with a control signal flat, not every such curve was filed as active; the % refers to the signal ratio); settings: ER-alpha-UAS-bla HEK293, beta-lactamase ratio, antagonist mode; series mostly up to 76.9 µM
Outline: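 Antagonist mode: inhibition of 0.5 nM 17-beta-estradiol-driven beta-lactamase reporter in HEK 293 ER-alpha-UAS-bla cells, 18 h at 37C, CCF4 readout after 2 h at RT. Normalised to estradiol and DMSO; titration fitted to Hill.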

[20] = qHTS assay for small molecule activators of the human pregnane X receptor (PXR) signaling pathway (AID 720659; call rule not given here); settings: DPX-2 HepG2 CYP3A4-luciferase, 24 h; series mostly up to 92.3 µM

Chain of Tumor necrosis factor (Homo sapiens) (P01375 whole entry, looked up): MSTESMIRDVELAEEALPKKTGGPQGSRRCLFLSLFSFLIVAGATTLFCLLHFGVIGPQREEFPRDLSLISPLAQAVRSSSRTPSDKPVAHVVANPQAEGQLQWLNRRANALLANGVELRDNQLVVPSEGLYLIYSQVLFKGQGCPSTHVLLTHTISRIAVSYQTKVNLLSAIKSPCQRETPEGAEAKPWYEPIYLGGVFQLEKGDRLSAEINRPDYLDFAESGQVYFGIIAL
Chain of Peroxisome proliferator-activated receptor gamma (Homo sapiens) (P37231 whole entry, looked up): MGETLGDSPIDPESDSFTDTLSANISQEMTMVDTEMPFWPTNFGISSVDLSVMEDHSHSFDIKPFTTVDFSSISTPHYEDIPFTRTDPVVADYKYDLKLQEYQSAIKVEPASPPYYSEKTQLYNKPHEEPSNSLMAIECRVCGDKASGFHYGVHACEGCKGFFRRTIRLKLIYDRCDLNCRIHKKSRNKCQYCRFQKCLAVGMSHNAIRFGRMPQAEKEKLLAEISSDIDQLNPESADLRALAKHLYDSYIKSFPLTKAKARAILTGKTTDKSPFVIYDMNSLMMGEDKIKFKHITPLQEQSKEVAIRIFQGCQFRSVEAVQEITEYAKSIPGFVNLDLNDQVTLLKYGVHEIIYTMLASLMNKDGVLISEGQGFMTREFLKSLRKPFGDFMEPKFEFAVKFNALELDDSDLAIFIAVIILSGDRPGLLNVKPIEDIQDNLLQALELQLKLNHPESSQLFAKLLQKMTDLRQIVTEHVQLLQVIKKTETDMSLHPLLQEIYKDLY
Chain of Vitamin D3 receptor (Homo sapiens) (P11473 whole entry, looked up): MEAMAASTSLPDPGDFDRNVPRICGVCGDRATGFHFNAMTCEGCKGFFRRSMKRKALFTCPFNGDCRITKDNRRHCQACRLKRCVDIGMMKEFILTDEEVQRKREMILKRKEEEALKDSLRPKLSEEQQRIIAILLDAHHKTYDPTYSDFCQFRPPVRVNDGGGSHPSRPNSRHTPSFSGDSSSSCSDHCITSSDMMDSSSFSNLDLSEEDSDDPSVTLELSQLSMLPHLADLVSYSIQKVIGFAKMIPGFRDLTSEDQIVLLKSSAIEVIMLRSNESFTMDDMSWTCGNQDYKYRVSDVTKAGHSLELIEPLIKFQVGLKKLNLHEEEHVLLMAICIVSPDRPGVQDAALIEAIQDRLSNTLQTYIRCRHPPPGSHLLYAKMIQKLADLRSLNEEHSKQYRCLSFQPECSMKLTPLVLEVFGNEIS
Chain of Estrogen receptor (Homo sapiens) (P03372 whole entry, looked up): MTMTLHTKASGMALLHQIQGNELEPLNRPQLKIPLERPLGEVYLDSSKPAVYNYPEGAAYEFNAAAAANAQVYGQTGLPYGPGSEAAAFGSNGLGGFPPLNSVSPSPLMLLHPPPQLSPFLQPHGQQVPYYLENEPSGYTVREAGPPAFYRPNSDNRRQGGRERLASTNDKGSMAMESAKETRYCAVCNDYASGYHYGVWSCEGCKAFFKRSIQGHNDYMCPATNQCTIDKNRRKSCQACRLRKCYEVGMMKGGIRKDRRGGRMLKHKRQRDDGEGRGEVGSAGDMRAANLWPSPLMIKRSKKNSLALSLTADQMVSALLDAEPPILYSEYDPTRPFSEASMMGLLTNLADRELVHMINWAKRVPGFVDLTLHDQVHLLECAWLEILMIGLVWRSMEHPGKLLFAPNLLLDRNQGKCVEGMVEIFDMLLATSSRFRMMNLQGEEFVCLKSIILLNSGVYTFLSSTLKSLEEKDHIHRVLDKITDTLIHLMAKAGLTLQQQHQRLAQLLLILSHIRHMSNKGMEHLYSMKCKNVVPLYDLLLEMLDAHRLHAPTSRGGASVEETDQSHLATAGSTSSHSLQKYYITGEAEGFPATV
Chain of Cytochrome P450 3A4 (Homo sapiens) (P08684 whole entry, looked up): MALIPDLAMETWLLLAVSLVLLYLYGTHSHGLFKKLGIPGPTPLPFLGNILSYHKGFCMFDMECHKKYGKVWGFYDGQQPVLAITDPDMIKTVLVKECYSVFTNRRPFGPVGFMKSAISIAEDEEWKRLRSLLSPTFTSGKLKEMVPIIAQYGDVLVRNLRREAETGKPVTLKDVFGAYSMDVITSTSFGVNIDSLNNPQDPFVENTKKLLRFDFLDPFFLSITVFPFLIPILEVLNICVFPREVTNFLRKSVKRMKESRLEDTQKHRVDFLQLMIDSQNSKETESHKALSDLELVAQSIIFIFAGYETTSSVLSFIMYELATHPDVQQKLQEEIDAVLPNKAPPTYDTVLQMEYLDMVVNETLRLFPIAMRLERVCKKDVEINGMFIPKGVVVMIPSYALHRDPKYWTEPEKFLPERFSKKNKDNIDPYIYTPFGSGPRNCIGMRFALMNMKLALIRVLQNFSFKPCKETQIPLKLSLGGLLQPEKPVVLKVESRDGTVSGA
Chain of Nuclear receptor ROR-gamma (Homo sapiens) (P51449 whole entry, looked up): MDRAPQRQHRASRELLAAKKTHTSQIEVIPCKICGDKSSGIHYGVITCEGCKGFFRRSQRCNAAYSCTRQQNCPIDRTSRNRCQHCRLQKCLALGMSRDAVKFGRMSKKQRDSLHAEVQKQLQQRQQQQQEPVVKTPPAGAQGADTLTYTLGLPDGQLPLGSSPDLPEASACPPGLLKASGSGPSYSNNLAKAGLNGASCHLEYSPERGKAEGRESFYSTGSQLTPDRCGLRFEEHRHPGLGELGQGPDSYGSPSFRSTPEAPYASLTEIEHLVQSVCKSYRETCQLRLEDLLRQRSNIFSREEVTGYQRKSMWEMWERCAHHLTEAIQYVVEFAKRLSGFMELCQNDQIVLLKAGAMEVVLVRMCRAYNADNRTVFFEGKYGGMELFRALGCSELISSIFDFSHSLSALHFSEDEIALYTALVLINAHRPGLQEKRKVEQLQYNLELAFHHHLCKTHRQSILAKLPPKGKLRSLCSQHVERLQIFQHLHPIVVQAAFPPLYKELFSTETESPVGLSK
Chain of Voltage-gated inwardly rectifying potassium channel KCNH2 (Homo sapiens) (Q12809 whole entry, looked up): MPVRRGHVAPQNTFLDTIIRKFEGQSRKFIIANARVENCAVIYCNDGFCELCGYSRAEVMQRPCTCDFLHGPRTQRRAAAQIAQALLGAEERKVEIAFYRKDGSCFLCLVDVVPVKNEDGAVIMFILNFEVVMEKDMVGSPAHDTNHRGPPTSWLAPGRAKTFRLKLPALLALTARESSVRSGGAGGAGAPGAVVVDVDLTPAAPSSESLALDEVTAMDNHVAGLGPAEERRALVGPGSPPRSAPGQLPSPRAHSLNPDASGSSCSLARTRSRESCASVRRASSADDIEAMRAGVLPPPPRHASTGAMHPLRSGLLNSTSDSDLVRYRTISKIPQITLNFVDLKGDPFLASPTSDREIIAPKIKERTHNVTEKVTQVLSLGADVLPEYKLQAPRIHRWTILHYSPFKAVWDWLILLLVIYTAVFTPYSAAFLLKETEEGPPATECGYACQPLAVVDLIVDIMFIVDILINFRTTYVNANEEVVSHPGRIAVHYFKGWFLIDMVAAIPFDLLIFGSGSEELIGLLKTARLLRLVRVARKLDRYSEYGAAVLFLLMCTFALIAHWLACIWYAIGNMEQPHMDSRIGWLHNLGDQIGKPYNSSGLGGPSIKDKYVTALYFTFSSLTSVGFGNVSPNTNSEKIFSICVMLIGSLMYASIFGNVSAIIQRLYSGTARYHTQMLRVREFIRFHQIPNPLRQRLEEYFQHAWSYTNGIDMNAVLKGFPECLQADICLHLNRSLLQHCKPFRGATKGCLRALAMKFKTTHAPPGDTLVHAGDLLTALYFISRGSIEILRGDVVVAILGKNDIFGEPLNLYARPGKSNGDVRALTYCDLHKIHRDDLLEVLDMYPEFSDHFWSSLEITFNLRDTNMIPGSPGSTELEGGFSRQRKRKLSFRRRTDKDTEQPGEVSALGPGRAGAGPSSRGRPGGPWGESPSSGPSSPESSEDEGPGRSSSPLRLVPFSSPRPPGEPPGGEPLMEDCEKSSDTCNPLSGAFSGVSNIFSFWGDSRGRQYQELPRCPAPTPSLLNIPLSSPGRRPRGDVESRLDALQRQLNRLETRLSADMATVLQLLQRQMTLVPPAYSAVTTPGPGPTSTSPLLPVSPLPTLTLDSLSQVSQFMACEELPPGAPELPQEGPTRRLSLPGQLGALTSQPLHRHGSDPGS

In the case of `Oc1c(Cl)cc(Cl)c(Cl)c1Cl`, the Potency [1] is reported as 57 µM (active), the Potency [2] is reported as > 92 µM and the caspase-3 activation [3] is reported as 91.2% (active). The caspase-3 activation [4] was 1.49%, the Potency [5] was “inactive” and the Potency [6] was “inactive”. The Potency [7] was “inactive”, the Potency [8] was “inactive” and the outcome [9] was “inactive”. For the same molecule, the Potency [10] was “inactive”, the Potency [11] was “inactive” and the Potency [12] was 33.5 µM (active). The Potency [13] was 44.7 µM (active), the activation [13] was 2.74% and the activation [14] was -0.537% and 2.41%. The Potency [15] was “inactive”, the Potency [16] was 33.5 µM (active) and the Potency [17] was “inactive”.

With `COc1ccc(C(=O)Nc2ccccc2)cc1[N+](=O)[O-]` the Potency [1] was > 92 µM, the Potency [2] was > 92 µM and the Potency [3] was “inactive”. For the same molecule, the Potency [18] was “inactive”, the Potency [6] was “inactive” and the outcome [19] was “inactive”. The outcome [9] was “inactive”, the Potency [10] was “inactive” and the Potency [11] was “inactive”. For the same molecule, the activation [13] was -6.78%, the activation [14] was 1.42% and the Potency [15] was “inactive”. For the same molecule, the Potency [16] was “inactive” and the Potency [17] was “inactive”.

For `CC(C)COC(=O)COc1cc(Cl)c(Cl)cc1Cl`, the Potency [1] was > 92 µM, the Potency [2] was > 92 µM and the caspase-3 activation [4] was 3.66%. For the same molecule, the Potency [5] was “inactive”, the Potency [7] was “inactive” and the Potency [8] was “inactive”. The outcome [19] was “inactive”, the outcome [9] was “inactive” and the Potency [12] was 42.2 µM (active). For the same molecule, the activation [13] was -1.51%, the activation [14] was -1.07% and the Potency [16] was “inactive”. For the same molecule, the Potency [17] was “inactive” and the outcome [20] was “inactive”.

With `CC(C)OCC1CO1` (stereo not drawn) the Potency [1] was > 92 µM, the Potency [2] was > 92 µM and the Potency [3] was “inactive”. For the same molecule, the Potency [18] was “inactive”, the caspase-3 activation [4] was -0.484% and the Potency [5] was “inactive”. The Potency [7] was “inactive”, the Potency [8] was “inactive” and the outcome [19] was “inactive”. For the same molecule, the outcome [9] was “inactive”, the Potency [10] was “inactive” and the Potency [11] was “inactive”. For the same molecule, the Potency [12] was “inactive”, the activation [13] was 0.641% and the activation [14] was 0.599%. The Potency [15] was “inactive”, the Potency [17] was “inactive” and the outcome [20] was “inactive”.

For `C=Cc1cccc(C)c1`, the Potency [1] was > 92 µM, the Potency [2] was > 92 µM and the Potency [3] was “inactive”. For the same molecule, the Potency [18] was “inactive”, the caspase-3 activation [4] was -0.822% and the Potency [5] was “inactive”. The Potency [7] was “inactive”, the Potency [8] was “inactive” and the outcome [19] was “inactive”. For the same molecule, the outcome [9] was “inactive”, the Potency [10] was “inactive” and the Potency [11] was “inactive”. For the same molecule, the Potency [12] was “inactive”, the activation [13] was -1.54% and the Potency [15] was “inactive”. The Potency [16] was “inactive”, the Potency [17] was “inactive” and the outcome [20] was “inactive”.

In the case of `Cc1ccc(N)cc1[N+](=O)[O-]`, the Potency [1] is reported as > 92 µM, the Potency [2] is reported as > 92 µM and the Potency [3] is reported as “inactive”. For the same molecule, the Potency [6] was “inactive”, the Potency [7] was “inactive” and the Potency [8] was “inactive”. For the same molecule, the outcome [9] was “inactive”, the Potency [10] was “inactive” and the Potency [11] was “inactive”. For the same molecule, the activation [13] was -0.0251%, the activation [14] was 0.0603% and the Potency [15] was “inactive”. For the same molecule, the Potency [16] was “inactive”, the Potency [17] was “inactive” and the outcome [20] was “inactive”.

With `CCCCCCCCOc1ccc(C(=O)O)cc1` the Potency [1] was > 92 µM, the Potency [2] was > 92 µM and the Potency [3] was “inactive”. For the same molecule, the Potency [18] was “inactive”, the Potency [5] was “inactive” and the Potency [6] was “inactive”. For the same molecule, the Potency [7] was “inactive”, the Potency [8] was “inactive” and the Potency [10] was “inactive”. For the same molecule, the Potency [11] was “inactive”, the activation [13] was 4.64% and the activation [14] was -0.0346%. The Potency [15] was “inactive”, the Potency [16] was “inactive” and the Potency [17] was “inactive”. The outcome [20] was “inactive”.
